The campaign covered roughly 3,600 compounds. About 900 (25%) were called active. How the calls were made is not given here. Only a sample is shown. Entries with a potency or affinity are not part of this list.
target: Protein Tat (Human immunodeficiency virus type 1 group M subtype B (isolate HXB2)) (UniProt P04608); assay: HIV-1 Tat–TAR interaction blockers – biochemical, fluorescence polarization, FAM-labeled TAR RNA, counter-screen for Vif-APOBEC3G degradation inhibitor project, dose response (AID 1117361); settings: Tat-TAR RNA binding; series mostly up to 100 µM

Row | Structure (SMILES) | outcome
1 | CCCOc1ccc2oc(=O)c3c(c2c1)CCCN3C(=O)CN1CCc2ccccc2C1 | inactive
2 | COC1=CC(=O)C(C2CC(=O)c3c(O)cc(O)cc3O2)=CC1=O (stereo unspecified) | inactive
3 | COc1cc(Cl)c(C)cc1NC(=O)COc1cc(C)nc(C(C)C)n1 | inactive
4 | O=C(CCC(=O)N1CCN(S(=O)(=O)c2ccccc2)CC1)NC1CCCc2ccccc21 (stereo unspecified) | inactive
5 | CCOc1ccc(-c2nc(CN3CCCCC3CCn3cccn3)c(C)o2)cc1 (stereo unspecified) | inactive
6 | N#CCSc1nc2sc3c(c2c(=O)n1C1CCCCC1)CCCC3 | inactive
7 | CN(C)[C@H]1N(C(=O)c2ccc(Br)cc2)N=C2c3ccccc3S(=O)(=O)N21 | inactive
8 | COc1cc(C2NC(=O)NC(C)=C2C(=O)OCC2CCCO2)ccc1O (stereo unspecified) | inactive
9 | COc1ccc(NC(=S)N(CCCN2CCCC2)Cc2ccco2)cc1 | inactive
10 | CCCCCC(=O)N1C[C@@H](n2cc(C3CC3)nn2)[C@H](O)C[C@@H]1c1ccc(C)cc1 | inactive
11 | O=C(O)CCN1CCOCC1 | inactive
12 | COc1cccc(OC)c1C(=O)NC(C)C12CC3CC(CC(C3)C1)C2 (stereo unspecified) | inactive
13 | Brc1ccc(-c2nnc(-c3cccc(Br)c3)o2)cc1 | inactive
14 | O=C1OC(c2ccc(Br)cc2)=N/C1=C\N1CCCCC1 | inactive
15 | CCn1c(SC(C)C)nnc1-c1cc(-c2ccccc2)sc1N | inactive
16 | COCCNC(=O)Cn1ncc2ccsc2c1=O | inactive
17 | Cc1ccc(OCCC(=O)OCC(=O)c2ccc3c(c2)NC(=O)CO3)cc1 | inactive
18 | CCC(C)[C@@H](C(=O)Nc1ccc2c(c1)OCO2)N1Cc2ccccc2C1=O (stereo partly specified) | inactive
19 | Cc1ccc(S(=O)(=O)CCC(=O)Nc2ccc3c(c2)OCO3)cc1 | inactive
20 | CCc1ccc(NC(=O)COC(=O)CCc2nc3cc(S(=O)(=O)N(CC)CC)ccc3n2C)cc1 | inactive
21 | Cc1ccc(S(=O)(=O)NCCC(=O)N2CCN(C/C=C/c3ccccc3)CC2)cc1 | inactive
22 | CCCc1cc(=O)[nH]c(SCC(=O)c2c(C)[nH]c3ccccc23)n1 | inactive
23 | O=C(CSc1nc2ccccc2c(=O)n1NC(=O)c1ccccc1)c1ccccc1 | inactive
24 | COc1ccc(CC(NC(C)=O)C(=O)NC2CCN(S(=O)(=O)c3cccc4ccccc34)CC2)cc1OC (stereo unspecified) | inactive

Row | Structure (SMILES) | outcome
25 | COc1c(F)c(F)c(C(=O)Nc2ccc3oc(-c4ccncc4)nc3c2)c(F)c1F | inactive
26 | CCOC(=O)C1=C(C)NC2=C(C(=O)CC(C)(C)C2)C1c1ccsc1 (stereo unspecified) | inactive
27 | CCN(CC)c1ccc(C2NC(=O)NC(C)=C2C(=O)Nc2ccccc2)cc1 (stereo unspecified) | inactive
28 | CCOC(=O)c1c(O)c2ccccc2n(-c2ccccc2)c1=O | inactive
29 | CCn1c(=O)c(C(=O)NCc2ccccn2)c(O)c2ccccc21 | inactive
30 | O=C(CSc1nccn1Cc1ccccc1)Nc1nccs1 | inactive
31 | CC(C)(C)OC(=O)NC(CCNC=C1C(=O)OC(C)(C)OC1=O)C(=O)O (stereo unspecified) | inactive
32 | O=C(Cc1ccc2c(c1)OCCO2)N1CCN(S(=O)(=O)c2cccs2)CC1 | inactive
33 | CC(=O)Nc1nnc(C)s1 | inactive
34 | COc1ccc(-c2nnc(-c3ccc(N)cc3)o2)cc1 | inactive
35 | COc1ccc(CNc2nc3ccccc3n2C)c(O)c1 | inactive
36 | O=C(NCCc1ccncc1)Nc1ccccc1Cl | inactive
37 | O=C(CCCNS(=O)(=O)c1cccc2nsnc12)NCc1ccccc1 | inactive
38 | Cc1onc(-c2ccccc2)c1C(=O)NCc1cccs1 | inactive
39 | O=C(NCc1ccco1)c1cc(-c2cccc(Cl)c2)on1 | inactive
40 | Cc1cc2oc(=O)cc(C)c2c(=O)o1 | inactive
41 | CS(=O)(=O)N1CCc2cc(C(=O)OCC(=O)c3ccccc3)ccc21 | inactive
42 | CCOC(=O)c1c(NC(=O)Cn2cc([N+](=O)[O-])cn2)sc2c1CCC2 | inactive
43 | CCOC(=O)c1c(NC(C)=O)sc2c1CCCNC2=O | inactive
44 | COc1ccc(C)cc1NC(=O)C1CC(=O)OC12CCCCC2 (stereo unspecified) | inactive
45 | Nc1c(S(=O)(=O)c2ccccc2)c2nc3ccccc3nc2n1/N=C/c1ccco1 | inactive
46 | Cc1cccc(S(=O)(=O)c2c(N)n(/N=C/c3ccco3)c3nc4ccccc4nc23)c1 | inactive
47 | CC(=O)N1c2c(cc(Br)cc2S(=O)(=O)N2CCOCC2)CC1C (stereo unspecified) | inactive
48 | CCC(C)(C)n1nnnc1C(c1cc2cc(C)ccc2[nH]c1=O)N1CCCc2ccccc21 (stereo unspecified) | inactive

Row | Structure (SMILES) | outcome
49 | COc1ccc2cc(C(c3nnnn3C3CCCC3)N3CCc4ccccc4C3)c(=O)[nH]c2c1 (stereo unspecified) | inactive
50 | COC(=O)c1ccc(S(=O)(=O)N2CCN(CCO)CC2)n1C | inactive
51 | O=C1c2c(O)ccc(O)c2C(=O)c2c(NCCNCCO)ccc(NCCNCCO)c21 | inactive
52 | COC(=O)COc1ccc2c(c1C)O/C(=C\c1ccco1)C2=O | inactive
53 | O=C(O)COc1ccc(NC(=O)c2ccco2)cc1 | inactive
54 | COc1ccc(NC(=O)c2ccc(-n3cccn3)nc2)cc1 | inactive
55 | COc1ccccc1C1CC(=O)Nc2c1c(=O)n(C)c(=O)n2C (stereo unspecified) | inactive
56 | CC(=O)Nc1nnc(-c2c(-c3c(Cl)cccc3Cl)noc2C)o1 | inactive
57 | O=C(Nc1nnc(C2CC2)s1)c1ccc(S(=O)(=O)c2ccccc2)cc1 | inactive
58 | CC12CCC(C(=O)NCCN3CCCCC3)(CC1=O)C2(C)C (stereo unspecified) | inactive
59 | CC(C)C(C)NC(=O)COc1ccc(S(=O)(=O)N2CCOCC2)cc1Cl (stereo unspecified) | inactive
60 | Clc1cccc(Cl)c1Cn1nnc(-c2cccs2)n1 | inactive
61 | COc1ccc(N(C(=O)COc2ccccc2OC)S(=O)(=O)c2ccc(C)cc2)cc1 | inactive
62 | O=C(CSc1nnnn1-c1ccccc1)Nc1nsc(-c2ccccc2)n1 | inactive
63 | NC(=O)c1ccc(-n2nnnc2SCC(=O)Nc2ccccc2-c2ccccc2)cc1 | inactive
64 | Cc1cc2cc(C=O)c(Cl)nc2cc1C | inactive
65 | Cc1ccccc1OCC(=O)NCC1CCCO1 (stereo unspecified) | inactive
66 | CCOc1cccc(SCc2noc(C(=O)NCC3CCCO3)c2C(=O)O)c1 (stereo unspecified) | inactive
67 | Cc1cc2ncn(C(=O)N3CCOCC3)c2cc1C | inactive
68 | O=C(CN1C(=O)NC2(CCCC2)C1=O)Nc1nc(-c2ccc(F)cc2)cs1 | inactive
69 | COc1ccc(CN2C(=O)c3ccccc3C2C(=O)NCc2cccnc2)c(OC)c1 (stereo unspecified) | inactive
70 | CCOc1ccc(N2C(=O)c3ccccc3C2O)cc1 (stereo unspecified) | inactive
71 | C/C(=N\NC(=O)c1ccc(NS(=O)(=O)c2cccs2)cc1)c1ccccc1 | inactive
